# Reference: ChEMBL document CHEMBL4808148, “HDAC6 screening dataset using tau-based substrate in an enzymatic assay yields selective inhibitors and activators” (2021)
# “And” between values parts separate entries of the source, which are not always exact repeats. Equal entries are not always repeated. The campaign covered roughly 5,600 compounds. About 390 (7%) showed an effect of 50% or more. Many of the other results were omitted from the sample, so strong results are more common in it than they were.
# Biological target: T1, Protein deacetylase HDAC6 (Homo sapiens) (UniProt Q9UBN7)
# T1 sequence (whole entry): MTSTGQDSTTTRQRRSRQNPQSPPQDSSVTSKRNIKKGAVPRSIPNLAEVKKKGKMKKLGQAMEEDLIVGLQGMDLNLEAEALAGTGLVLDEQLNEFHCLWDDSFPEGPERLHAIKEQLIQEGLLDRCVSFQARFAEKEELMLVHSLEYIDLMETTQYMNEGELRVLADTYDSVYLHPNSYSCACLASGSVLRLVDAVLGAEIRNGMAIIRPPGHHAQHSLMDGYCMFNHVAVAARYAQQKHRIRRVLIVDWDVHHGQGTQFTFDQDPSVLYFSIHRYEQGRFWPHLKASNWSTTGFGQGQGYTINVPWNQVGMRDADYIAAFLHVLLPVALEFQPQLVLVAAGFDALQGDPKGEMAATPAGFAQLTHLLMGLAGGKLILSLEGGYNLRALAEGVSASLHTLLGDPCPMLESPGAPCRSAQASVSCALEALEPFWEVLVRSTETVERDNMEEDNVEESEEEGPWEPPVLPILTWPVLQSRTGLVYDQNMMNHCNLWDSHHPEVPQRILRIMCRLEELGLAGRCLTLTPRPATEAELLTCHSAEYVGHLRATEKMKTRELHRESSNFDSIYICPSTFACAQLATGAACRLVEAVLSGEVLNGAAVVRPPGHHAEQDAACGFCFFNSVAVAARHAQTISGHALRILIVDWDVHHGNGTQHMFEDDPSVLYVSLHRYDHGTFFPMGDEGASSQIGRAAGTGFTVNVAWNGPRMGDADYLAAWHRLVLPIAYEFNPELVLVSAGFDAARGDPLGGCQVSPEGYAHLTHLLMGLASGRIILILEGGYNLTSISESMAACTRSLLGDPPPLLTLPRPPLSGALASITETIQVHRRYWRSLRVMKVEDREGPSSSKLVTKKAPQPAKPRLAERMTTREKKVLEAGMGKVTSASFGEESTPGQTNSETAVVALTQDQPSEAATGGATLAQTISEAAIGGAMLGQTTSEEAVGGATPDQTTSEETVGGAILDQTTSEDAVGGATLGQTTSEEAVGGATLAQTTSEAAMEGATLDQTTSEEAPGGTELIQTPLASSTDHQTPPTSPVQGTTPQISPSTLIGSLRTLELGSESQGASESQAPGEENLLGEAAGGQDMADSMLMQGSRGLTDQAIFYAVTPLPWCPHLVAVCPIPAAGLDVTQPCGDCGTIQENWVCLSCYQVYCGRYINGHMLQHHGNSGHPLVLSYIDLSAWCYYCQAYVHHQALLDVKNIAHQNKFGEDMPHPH
# Conditions: at 10 µM
row,SMILES,inhibition
1,COC(=O)c1ccccc1-c1c2ccc(N)cc2[o+]c2cc(N)ccc12,2.6%
2,O=C(Nc1ccc(Cl)cc1)Nc1cccc(-c2cccc(N3CCCC3)n2)c1,20.6%
3,COc1cccc(-c2cc(=O)c3ccccc3o2)c1N,97.4%
4,c1coc(-c2nnc3sc(C4CCCCC4)nn23)c1,-6.78%
5,C[C@@](Cc1ccc(O)c(O)c1)(NN)C(=O)O,-8.77%
6,CCCCCCCN(CC)CCCC(O)c1ccc(NS(C)(=O)=O)cc1 (stereo unspecified),30.4%
7,Cc1ccc2c(c1)C(=O)[C@]1(O)CCN(c3ccccc3)C1=N2,-8.19%
8,C/C=C1\C(=O)C[C@H]2[C@@H]3CCC4=CC(=O)CC[C@]4(C)[C@H]3CC[C@]12C,-4.59%
9,O=C(Nc1ccccc1-c1cn2c(CN3CCNCC3)csc2n1)c1cnc2ccccc2n1,55.6%
10,COc1ccc(-c2cc(=O)c3c(O)cc(O[C@@H]4O[C@H](CO[C@@H]5O[C@@H](C)[C@H](O)[C@@H](O)[C@H]5O)[C@@H](O)[C@H](O)[C@H]4O)cc3o2)cc1O,30.2%
11,CC(C)n1nc(C#Cc2ccccc2)c2c(N)ncnc21,19%
12,O=C1Cc2c([nH]c3ccc(Br)cc23)-c2ccccc2N1,89.3%
13,O=C(O)COCCN1CCN(C(c2ccccc2)c2ccc(Cl)cc2)CC1 (stereo unspecified),-6.57%
14,CNCCCOc1cc(F)c(-c2c(Cl)nc3ncnn3c2N[C@@H](C)C(F)(F)F)c(F)c1,9.44%
15,Cc1cc(-c2nc(C(=O)Nc3cn(C4CCOCC4)nc3C(N)=O)co2)ccn1,22.8%
16,Cc1ccc2c(c1)C(=O)C1(O)CCN(c3ccccc3)C1=N2 (racemic),1.13%
17,O=C1C(Cl)=C(N2CCOCC2)C(=O)N1c1ccc(Cl)c(Cl)c1,86%
18,CC1(c2ccccc2)OC(C(=O)O)=CC1=O (stereo unspecified),-2.75%
19,C=CC1=C(C)c2cc3[nH]c(cc4nc(cc5[nH]c(cc1n2)c(C)c5CCC(=O)O)C(CCC(=O)O)=C4C)c(C)c3C=C,21.1%
20,O=C(O)/C=C/c1ccc(O)c(O)c1,-8.03%
21,C[C@@H](O)[C@H]1C(=O)N2C(C(=O)O)=C(S[C@@H]3CN[C@H](C(=O)Nc4cccc(C(=O)O)c4)C3)[C@H](C)[C@H]12,29.2%
22,Nc1sc2c(c1C(=O)c1ccc(Cl)cc1)CCCC2,31.2%

row,SMILES,inhibition
1,COc1cccc(NC(=O)/C=C/c2ccc(Cl)cc2)c1,99.9%
2,CCCn1c(=O)c2nc(C34CC5CC(CC3C5)C4)[nH]c2n(CCC)c1=O,2.81%
3,O=C(NO)c1ccc2[nH]c(=O)c(CCCc3ccccc3)nc2c1,99.2%
4,CN(C)C(=O)N[C@H]1CC[C@H](CCN2CCN(c3cccc(Cl)c3Cl)CC2)CC1,18.9%
5,COc1ccc2[nH]c3c(-c4cccc5ccccc45)nccc3c2c1,9.67%
6,Cn1c([N+](=O)[O-])cnc1COC(N)=O,2.87%
7,CO[C@H]1CC[C@@H](C(=O)c2ccc3nc4c(cc3c2)CCCO4)CC1,61%
8,C[C@H](NC(=O)/C(C#N)=C/c1ccc(O)c(O)c1)c1ccccc1,30.1%
9,Cn1cc(-c2ccncc2)c(-c2ccc(OCc3ccc4ccccc4n3)cc2)n1,4.18%
10,O=C(O)C1CN(Cc2ccc(-c3nc4cc(Cc5ccccc5F)ccc4s3)c(F)c2)C1,12.2%
11,CC(=O)c1cc2c(o1)C(=O)c1ccccc1C2=O,25.7%
12,O=C1OC2(c3cc(I)c(O)c(I)c3Oc3c2cc(I)c(O)c3I)c2c(Cl)c(Cl)c(Cl)c(Cl)c21,69.2% and 74.6%
13,COc1ccccc1C(=O)Nc1cccc(NC(=O)c2cccc(C)c2)c1,63.7%
14,Cc1cc(N)c2ccccc2[n+]1CCCCCCCCCC[n+]1c(C)cc(N)c2ccccc21,-8%
15,Nc1nc2ccc(OC(F)(F)F)cc2s1,72.9%
16,CCN(CC)CCOC(=O)C1(c2ccc([N+](=O)[O-])cc2)CCCC1,17.3%
17,CCCCCCCC/C=C\CCCCCCCC(=O)N[C@@H](CO)Cc1ccc(O)cc1,27.9%
18,CCc1ccc(OCc2ccccc2C(=O)Nc2ccc3nc(C)cc(N)c3c2)cc1,80.4%
19,Cc1ccc(O)c(/N=N/c2ccccc2)n1,102%
20,Ic1cc(-c2ccccc2)ncn1,25.2%
21,OC[C@H]1OC(O)[C@H](F)[C@@H](O)[C@H]1O (stereo partly specified),-0.45%
22,Cc1nnsc1C(=O)Nc1ccc(-n2nc(C(F)(F)F)cc2C(F)(F)F)cc1,8.76%

row,SMILES,inhibition
1,CC1(C)CCC(C)(C)c2cc(C3(c4ccc(C(=O)O)cc4)OCCO3)ccc21,-3.33%
2,CN1CCN(CCCCN2C(=O)CN(/N=C/c3ccc(-c4ccc(Cl)cc4)o3)C2=O)CC1,-7.57%
3,Cc1ccc(-c2ncn(-c3ccc(Nc4nccc(-c5cccc(N6CCOCC6)c5)n4)cc3)n2)cn1,0.35%
4,O=C(c1ccc(OCCN2CCCCC2)cc1)c1c(-c2ccc(O)cc2)sc2cc(O)ccc12,38.5%
5,O=C1C[C@@H](c2ccc(O)cc2)Oc2cc(O)ccc21,-5.99%
6,N=C(N)NCCC[C@@H](N)C(=O)N[C@@H](CCCNC(=N)N)C(=O)N1CCC[C@H]1C(=O)N1C[C@H](O)C[C@H]1C(=O)NCC(=O)N[C@@H](Cc1cccs1)C(=O)N[C@@H](CO)C(=O)N1Cc2ccccc2C[C@@H]1C(=O)N1[C@H](C(=O)N[C@@H](CCCNC(=N)N)C(=O)O)C[C@@H]2CCCC[C@@H]21,31.7%
7,CN[C@@H]1CCc2[nH]c3ccc(C(N)=O)cc3c2C1,9.03%
8,Cc1ccc(C)c(OCCCC(C)(C)C(=O)O)c1,7.2%
9,Cc1cc(NC(=O)Nc2ccc(F)c(F)c2)n(-c2ccccc2)n1,23.6%
10,CC(C)c1ccc2oc3nc(N)c(C(=O)O)cc3c(=O)c2c1,98.2%
11,COc1cc2nc(N3CCN(C(=O)C4COc5ccccc5O4)CC3)nc(N)c2cc1OC (stereo unspecified),6.59%
12,Cn1ncc(Cl)c1-c1cc(C(=O)N[C@H](CN)Cc2cccc(F)c2)sc1Cl,-7.69%
13,[K+],17.5%
14,CC1=C(/C=C/C(=C/C=C/C(C)=C/C(=O)O)c2ccc(C)cc2)C(C)(C)CCC1,32.2%
15,C[C@]12CCC(=O)C=C1CC[C@@H]1[C@@H]2[C@@H](O)C[C@@]2(C)[C@H]1CC[C@]2(O)C(=O)CO,12%
16,CC(=O)OCC(=O)[C@@]1(O)[C@@H](C)C[C@H]2[C@@H]3CCC4=CC(=O)C=C[C@]4(C)[C@@]3(F)[C@@H](O)C[C@@]21C,8.96%
17,COc1ccc(S(=O)(=O)Nc2c(C)cc(C)cc2C)cc1,-8.52%
18,O=C1N=C(NCc2cccs2)S/C1=C\c1ccc2ncccc2c1,68.2%
19,CO[C@@H]1[C@H](OC(=O)/C=C/C=C/C=C/C=C/C(=O)O)CC[C@]2(CO2)[C@H]1[C@@]1(C)O[C@@H]1CC=C(C)C,3.49%
20,CCOc1nc2cccc(C(=O)O)c2n1Cc1ccc(-c2ccccc2-c2nnn[nH]2)cc1,-9.37%
21,COc1cc2nccc(Oc3ccc(NC(=O)Nc4ccc(F)cc4F)c(F)c3)c2cc1OC,10.8%
22,CC(C)(C)c1cc(O)c(C(C)(C)C)cc1O,10.7%
